Assay outcomes deposited in PubChem by National Center for Advancing Translational Sciences (NCATS).
Rows were chosen to be rich in hits. Some 19% of all compounds tested hit in one or more screens of this group.
DT40 TDP1 no CPT: qHTS for Inhibitors of human tyrosyl-DNA phosphodiesterase 1 (TDP1): qHTS in cells in absence of CPT; DT40 Tdp1-/- hTDP1 cells, no CPT, ATP luminescence, 48 h; Potency, µM (series often up to 46.2 µM), for inactives: at the highest dose activity change, negative = growth inhibition, usual class: inhibitors; 15% of 420,000 active; AID 686978, 2013; note: potency is the fitted concentration of half-maximal effect; nearly all actives have a fitted effect of over 55% in size
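Camptothecin absent (DMSO only). Human TDP1-complemented DT40 knockout cells, 400 cells/well, 37 °C for minimum 48 hr; ATP measured via CellTiter-Glo, 30 min dark incubation, luminescence.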
TDP1 cell CPT: growth inhibition of DT40 Tdp1-/-;hTDP1 cells with camptothecin (screen for TDP1 inhibitors). chicken DT40 Tdp1-/-;hTDP1 cells + 20 nM CPT, ATP luminescence, 48 h. AID 686979. 12% of 420,000 active. Potency, µM (doses to about 46.2 µM), for inactives: at the top dose activity change, negative = growth inhibition, actives largely listed as inhibitors; note: potency is the fitted concentration of half-maximal effect; nearly all actives have a fitted effect of over 55% in size
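Chicken DT40 Tdp1-/- cells stably complemented with human TDP1 were seeded at 400 cells/well in medium containing 20 nM camptothecin, exposed to pin-transferred compounds, and grown at 37 °C for at least 48 hr. Viability was read as ATP luminescence.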
HT1080 IDH1KD tx: HT-1080 IDH1 knockdown cell toxicity (counter line); Potency, µM (titrated, usually from 46.1 µM), for the others: at the top dose activity, negative = toxicity, usual class: cytotoxic; 2% of 360,000 active; HT-1080 IDH1 knockdown viability, ATP luminescence, 48 h; AID 686971;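 note: potency is the fitted concentration of half-maximal effect; 0% = DMSO wells and -100% = cell-free medium wells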
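Viability of IDH1-knockdown HT-1080 fibrosarcoma cells was assessed by CellTiter-Glo after 48 h at 37 °C with titrated compound; concentration-effect curves were classified by fit quality and response size.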
HT1080NT lethal: kills 2HG-producing HT-1080-NT fibrosarcoma cells. Potency, µM (titrated, usually from 46.1 µM), without a hit: top-dose activity, negative = less viability, most hits filed as cytotoxic. AID 686970. HT-1080-NT fibrosarcoma viability, CellTiter-Glo ATP luminescence, 48 h. 1.6% of 360,000 active;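 note: NT is the 2HG producing partner of a matched IDH1 knockdown line; potency is the fitted concentration of half-maximal effect; 0% = DMSO-treated cells and -100% = media-only wells without cells; nearly all actives have a fitted effect of over 55% in size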
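Fibrosarcoma NT cells, 750 per well in 5% FBS RPMI, were exposed to compound for 48 hours. Viability: CellTiter-Glo luminescence.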
IL-1B inflam inh: inhibitors of inflammasome signaling (IL-1 beta secretion). THP-1 LPS/ATP IL-1B secretion, AlphaLISA, 16 h; stronger effect = lower value. activity change, % at 57.5 µM. 4.7% of 360,000 active. AID 743279; in the data active = activity change below about -50%; inconclusive = mostly about -30% to -49%
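THP-1 cells pretreated 1 hr with compounds (up to 57.5 uM final), then stimulated with LPS (250 ng/mL final) plus ATP (1.25 mM final); secreted IL-1B measured by AlphaLISA after 16 hr, decreased signal indicating inhibition.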
Starred values were filed as active, the others as inactive; ? = inconclusive; . = no result given; [ ] = another dose, or the depositor's remark. Unless noted, calls come from the whole dose curve; as a rule, active = well fitted curve in the direction sought with a large enough effect; inconclusive = small, poorly fitted or top-dose-only effect, or another doubt; inactive = no such curve, though single readings can be large; an effect the other way counts as inactive or inconclusive. Unless noted, % is set by controls: 0 for no effect and ±100 for the full control effect.

SMILES | DT40 TDP1 no CPT | TDP1 cell CPT | HT1080 IDH1KD tx | HT1080NT lethal | IL-1B inflam inh
CCN(C(=O)COC(=O)c1ccccc1Nc1ccccc1)c1c(N)n(Cc2ccccc2)c(=O)[nH]c1=O | ? | ? | -22.7% | -28.7% | -50.1*
Nc1ccc(C2=Nc3cccc4cccc(c34)N2)cc1 | ? | -6.3% | -5.6% | -12.7% | 19.2
Cc1ccc(-c2cc(C(F)F)n3ncc(C(=O)N4CCN(c5cccc(C)c5C)CC4)c3n2)cc1 | 18.4µM* | ? | 13.2% | 8.0% | 8.3
COc1ccccc1C(=O)Nc1cccc(N2CCC(NCc3cnn(-c4ccccc4)n3)CC2)c1 | ? | -9.2%[9.04 µM] | . | . | .
O=C1OCC/C1=C\c1ccccc1 | 3.7% | -2.6% | 21.8% | 16.3% | -11.3
COP(=O)(OC)C(NC(=O)Nc1ccccc1)c1ccccc1 (stereo not given) | 28.3% | 6.2% | 10.4% | 15.9% | 0.8
O=C(Cn1c(=O)[nH]c2ccccc2c1=O)N1CCN(c2cccc(Cl)c2)CC1 | -10.9% | -11.2% | 9.9% | 27.6% | 13.2
CN(C(=O)CC1C(=O)NCCN1Cc1ccccc1C(F)(F)F)C1CCOCC1 (stereo not given) | 20.6µM* | ? | 5.7% | 10.3% | 2.5
CC1C(=O)N(Cc2cn(CCC3OCCO3)nn2)CCS(=O)(=O)N1Cc1ccc(-c2ccc(Cl)cc2)cc1 (stereo not given) | 7.31µM* | 3.66µM* | ? | ? | -14.4
OCCNc1ncnc2c1ncn2[C@H]1CN(Cc2ccc(-c3ccccc3)cc2)C[C@@H](CO)O1 | ? | ? | -27.7% | -29.2% | 0.5
O=C(/C=C/c1ccccc1)c1ccc2c(c1)OCO2 | ? | 18.4µM* | -0.1% | -18.0% | -7.4
CCCCCCCCN1C(=O)[C@H](CC(=O)NCC2CCCCC2)C[C@@]2(C(=O)OCC)CCCC=C12 | 18.4µM* | 20.6µM* | -13.6% | 2.5% | -51.3*
Cc1ccc(C)c(-c2cc(C(=O)N/N=C/c3cccnc3)c3ccccc3n2)c1 | ? | ? | -23.9% | -21.6% | -15.4
COc1ccccc1/C=C/C(=O)OCC(=O)NCc1ccco1 | ? | 18.4µM* | 15.8% | 13.9% | 31.6
CCOc1ccc(OCCC(=O)Nc2ccc(N3CCOCC3)cc2N2CCOCC2)cc1 | -19.7% | -0.6% | 0.5% | -9.3% | -26.4
Cc1nc2ccccc2c2oc(C(=O)N3CCC(C)CC3)cc12 | ? | ? | 5.7% | -0.8% | -1.5
COC(=O)c1ccc(N2CCCCC2)c(NC(=O)c2ccco2)c1 | 23.1µM* | ? | -1.1% | -7.7% | -1.6
CCOc1cc(C2C3=C(CC(C)(C)CC3=O)N(CCOC)C3=C2C(=O)CC(C)(C)C3)ccc1O | -14.8% | 1.8% | -5.6% | -6.0% | -6.7
COc1cc2c(cc1NC(=O)COC(=O)[C@@H](NS(=O)(=O)c1cccc(Cl)c1)C(C)C)oc1ccccc12 | 16.4µM* | ? | -18.6% | -6.9% | 0.0
O=C(NCCc1ccccn1)c1nc(Cn2ccc([N+](=O)[O-])n2)no1 | -4.3% | 1.3% | 1.1% | 7.2% | 27.2
CCN1C(=O)[C@H]2[C@@H](c3ccc(-c4cccc(Cl)c4)c(OC)c3)N3CCCC[C@@]3(C(=O)OC)[C@H]2C1=O | 23.1µM* | ? | -22.1% | 0.0% | -61.7*
COC(=O)c1cc(=O)n(CCc2ccc(OC)cc2)c(=Nc2ccc(F)c(Cl)c2)s1 | ? | ? | ? | 20.6µM* | .
CC1=C(C(=O)OC2CCCC2)C(c2ccccc2Cl)CC(=O)N1 (stereo not given) | 13µM* | 16.4µM* | . | . | .
Cc1ccc(OCc2nnn(CC(=O)NS(=O)(=O)c3c(C)noc3C)c2-c2ccccc2)cc1 | 1.03µM* | ? | 8.8% | -12.4% | 4.8
Cn1nccc1C(=O)Nc1ccn(C23CC4CC(CC(C4)C2)C3)n1 | 14.6µM* | 20.6µM* | -16.9% | -4.8% | -12.1
SMILES | DT40 TDP1 no CPT | TDP1 cell CPT | HT1080 IDH1KD tx | HT1080NT lethal | IL-1B inflam inh
COc1ccccc1NC(=S)N=Nc1c(O)[nH]c2ccc(Br)cc12 | 1.46µM* | 2.59µM* | -21.1% | 7.7% | 0.0
c1ccc2c(c1)ncn2-c1ncnc2sc3c(c12)CCCC3 | -8.9% | 4.3% | -10.6% | -23.6% | 18.3
Cn1cc(CNCc2cn[nH]c2-c2ccc(F)cc2)c(-c2ccc3c(c2)OCCO3)n1 | 4.0% | -10.6% | -0.3% | 3.7% | -8.3
CCN(CC)C(=O)c1[nH]cnc1C(=O)NC1CCN(C(=O)OC(C)(C)C)CC1 | -7.0% | -3.2% | -0.6% | 2.0% | 7.4
Cc1n[nH]c(C)c1S(=O)(=O)N1CCCC(C(=O)Nc2ccc(Cl)cc2)C1 (stereo not given) | 7.31µM* | ? | . | . | .
O=C(COC(=O)c1ccccc1NCCO)Nc1cc(C(F)(F)F)ccc1N1CCOCC1 | ? | 18.4µM* | ? | -4.5% | -27.4
CCOc1ccc(CNC(=O)c2sc3ncnc(N(C)C4CCCCC4)c3c2C)cc1 | ? | 16.4µM* | . | . | .
CCN1C(=O)C(O)(c2c[nH]c3ccccc23)c2cc(Br)ccc21 (stereo not given) | ? | -9.9% | . | . | .
Cc1ccccc1Cn1nnc2c(=O)[nH]c(C3CCCN(C(=O)c4ccc(C(C)(C)C)cc4)C3)nc21 (stereo not given) | 25.9µM* | ? | . | . | .
CCC(C)NC(=O)c1sc2nc3n(c(=O)c2c1C)CCC3 (stereo not given) | -8.1% | 1.4% | . | . | .
COc1cccc(CNc2nc3cc(-c4ccc(C)cc4)sc3c(=O)n2C)c1OC | 18.4µM* | 16.4µM* | ? | -1.4% | 84.8
O=C(NCc1ccco1)Nc1ccc([N+](=O)[O-])cc1 | ? | -13.6% | 2.8% | 0.8% | ?
O=C(NCc1ccccc1)C(c1cccnc1)N(C(=O)c1csnn1)c1ccccc1 (stereo not given) | -3.4% | 0.9% | 5.2% | 8.0% | -8.6
S=C(NC1CC1)N1CCN(c2ccc(Cl)cc2)CC1 | ? | 14.6µM* | 0.2% | 3.9% | -11.5
O=C(CCOc1ccccc1)Nc1ccnn1C1CCN(Cc2ccc(O)cc2)CC1 | -6.7% | -1.3% | -3.6% | -19.9% | -16.5
CCc1ccc(NC(=O)c2ccc3c(c2)N(Cc2ccc(C)cc2)CCS3)cc1 | ? | 14.6µM* | . | . | .
O=C(NCC1CCOCC1)c1ccc(-c2ccc(F)c(F)c2)c2ccoc12 | 10.3µM* | 11.6µM* | ? | -16.4% | -92.3*
CCn1c(=O)cc(OCC(=O)N2CCN(C(=O)c3ccco3)CC2)c2ccccc21 | -21.1% | ? | -9.6% | -0.9% | -18.3
CC(=O)N1CCN(C(=O)CCc2nc3ccccc3c(=O)[nH]2)CC1 | 7.9% | ? | 9.0% | -1.5% | 9.5
O=C(c1ccccc1)c1ccc(N2CCOCC2)c(NC(=O)c2ccco2)c1 | 20.6µM* | ? | -5.1% | -3.4% | -21.0
C=CCOc1ccc2ccccc2c1CNCCCN1CCOCC1 | ? | ? | 3.6% | -3.5% | -9.8
